Measured values published in PubChem BioAssay (Tox21).
“And” between values parts separate entries of the source, which are not always exact repeats. Equal values may be shown once. The source made the active and inactive calls. Unless noted, calls come from the whole dose curve; as a rule, active = well fitted curve in the direction sought with a large enough effect in the repeat runs; inconclusive = weak or mixed curves; inactive = no such curve, though single readings can be large; an effect the other way counts as inactive or inconclusive.

Experiments:
[1] = qHTS assay to identify small molecule antagonists of the thyroid receptor (TR) signaling pathway - cell viability counter screen (AID 743064); note: nearly all actives have a fitted effect of over 50% in size; note: potency is the fitted concentration of half-maximal effect
Outline: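 CellTiter-Fluor readout, 30 min at 37 °C/5% CO2, following 23.5 h incubation of GH3.TRE-Luc cells with test compound and 1 nM T3 (final).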

[2] = qHTS assay to identify small molecule antagonists of the thyroid receptor (TR) signaling pathway (AID 743065); note: nearly all actives have a fitted effect of over 55% in size; note: potency is the fitted concentration of half-maximal effect
Outline: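 GH3.TRE-Luc rat pituitary cells (two TREs driving luciferase) were dosed with compound, then stimulated with 1 nM T3 (final) for 23.5 h at 37 C. ONE-Glo luminescence was the read-out, with CellTiter-Fluor fluorescence as the cytotoxicity counter-screen.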

[3] = tested on: thyroid hormone receptor (rat, GH3 cells); assay: qHTS assay to identify small molecule agonists of the thyroid receptor (TR) signaling pathway (AID 743066; calls by dose curve)
[4] = molecular target: Estrogen receptor (Homo sapiens) (UniProt P03372); assay: qHTS assay to identify small molecule antagonists of the estrogen receptor alpha (ER-alpha) signaling pathway (AID 743069; active = well fitted curve in the direction sought with a large enough effect in the signal ratio in the repeat runs, not every such curve was filed as active; inconclusive = weak or mixed curves, or effect the other way; inactive = no such curve, though single readings can be large or run the other way; the % refers to the signal ratio; note: potency is the fitted concentration of half-maximal effect)
Outline: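 HEK293 ER-alpha-UAS-bla GripTite cells, held overnight in 2% charcoal-stripped FBS, 5,000 cells/well, preincubated 4 h, then compound plus 17beta-estradiol for 18 h at 37C. Beta-lactamase read by LiveBLAzer B/G FRET substrate, 2 h at room temperature.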

[5] = qHTS assay to identify small molecule antagonists of the estrogen receptor alpha (ER-alpha) signaling pathway - cell viability counter screen (AID 743074; calls by dose curve;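 note: HEK293 cells carrying ER-alpha-UAS-bla reporter stimulated with 17beta-estradiol; nearly all actives have a fitted effect of over 45% in size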; note: potency is the fitted concentration of half-maximal effect)
[6] = molecular target: Estrogen receptor (Homo sapiens) (UniProt P03372); assay: qHTS assay to identify small molecule agonists of the estrogen receptor alpha (ER-alpha) signaling pathway (AID 743075; calls by dose curve)
[7] = molecular target: Estrogen receptor (Homo sapiens) (UniProt P03372); assay: qHTS assay to identify small molecule agonists of the estrogen receptor alpha (ER-alpha) signaling pathway using the BG1 cell line (AID 743079); note: nearly all actives have a fitted effect of over 20% in size; note: potency is the fitted concentration of half-maximal effect
[8] = qHTS assay to identify small molecule antagonists of the estrogen receptor alpha (ER-alpha) signaling pathway using the BG1 cell line (AID 743080; calls by dose curve;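 note: BG1 cells stimulated with 17beta-estradiol alongside compound; nearly all actives have a fitted effect of over 25% in size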; note: potency is the fitted concentration of half-maximal effect)
Outline: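 Seeding, 24 h rest, compound transfer from DMSO, 17beta-estradiol addition, 21.5 h incubation, CellTiter-Fluor (30 min, 37 C), then ONE-Glo (30 min, room temperature): this sequence was run on BG1-Luc-4E2 reporter cells.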

[9] = qHTS assay to identify small molecule antagonists of the estrogen receptor alpha (ER-alpha) signaling pathway using the BG1 cell line - cell viability counter screen (AID 743081);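 note: compound given together with 17beta-estradiol as the ER stimulus; series mostly up to about 70 µM; nearly all actives have a fitted effect of over 45% in size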
Aromatase (Homo sapiens) = Aromatase (Homo sapiens) (UniProt P11511); assay: qHTS assay to identify aromatase inhibitors (AID 743083); note: nearly all actives have a fitted effect of over 55% in size; note: potency is the fitted concentration of half-maximal effect
[10] = qHTS assay to identify aromatase inhibitors - cell viability counter screen (AID 743084);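 note: cells stimulated with testosterone during compound exposure; nearly all actives have a fitted effect of over 55% in size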
[11] = qHTS assay to identify small molecule that activate the aryl hydrocarbon receptor (AhR) signaling pathway - cell viability counter screen (AID 743086); note: nearly all actives have a fitted effect of over 45% in size; note: potency is the fitted concentration of half-maximal effect
Outline: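 HepG2-AhR-luc (HG2L7.5c1) cells, 4000/well, treated 24 h at 37 C with compound; viability measured as CellTiter-Fluor fluorescence after 30 min in the same wells as the luciferase read.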

[12] = qHTS assay to identify small molecule antagonists of the peroxisome proliferator-activated receptor gamma (PPARg) signaling pathway - cell viability counter screen (AID 743194); note: nearly all actives have a fitted effect of over 55% in size; note: potency is the fitted concentration of half-maximal effect
Outline: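 Cytotoxicity counter screen in PPARg-bla HEK293H cells, same wells as reporter assay. Compounds plus 50 nM rosiglitazone (final) for 17 h at 37 C, then viability read by CellTiter-Glo luminescence.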

[13] = qHTS assay for small molecule agonists of the antioxidant response element (ARE) signaling pathway (AID 743202; active = well fitted activation curve with a large enough effect in the signal ratio in the repeat runs, not every such curve was filed as active; inconclusive = weak or mixed curves, or effect the other way; inactive = no such curve, though single readings can be large or run the other way; the % refers to the signal ratio; note: potency is the fitted concentration of half-maximal effect)
Outline: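 ARE-bla HepG2 cells (beta-lactamase reporter under the antioxidant response element), plated 5 hours, then exposed to compounds 16 hours at 37 C. LiveBLAzer B/G FRET substrate added for 2 hours at room temperature; fluorescence intensity read.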

[14] = qHTS assay for small molecule agonists of the antioxidant response element (ARE) signaling pathway - cell viability counter screen (AID 743203; calls by dose curve; note: nearly all actives have a fitted effect of over 55% in size; note: potency is the fitted concentration of half-maximal effect)
Outline: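 HepG2 cells carrying ARE-driven beta-lactamase; 2,000 cells/well; 5 hrs plating; compound pinned from DMSO; 16 hrs 37C/5% CO2; CellTiter-Glo added; 30 min RT; luminescence.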

[15] = qHTS assay for small molecule activators of the heat shock response signaling pathway - cell viability counter screen (AID 743209); note: nearly all actives have a fitted effect of over 50% in size; note: potency is the fitted concentration of half-maximal effect
Outline: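 Luminescence from CellTiter-Glo, added after the beta-lactamase FRET read, gave the viability signal. Cells were HSE-bla HeLa treated with DMSO-dissolved compounds for 5 h at 37 C following overnight plating.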

[16] = molecular target: Aryl hydrocarbon receptor (Homo sapiens) (UniProt P35869); assay: qHTS assay to identify small molecule that activate the aryl hydrocarbon receptor (AhR) signaling pathway (AID 743085); note: nearly all actives have a fitted effect of over 15% in size; note: potency is the fitted concentration of half-maximal effect;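 for activation: HG2L7.5c1 human HepG2 liver cells with stably integrated DRE-driven firefly reporter; series mostly up to about 70 µM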
Outline: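 Stably transfected human liver carcinoma cells (HG2L7.5c1; 20 DRE-firefly luciferase) were incubated 5 h, dosed, and kept 24 h at 37C. Agonism was scored from increased luciferase luminescence.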

[17] = molecular target: Peroxisome proliferator-activated receptor gamma (Homo sapiens) (UniProt P37231); assay: qHTS assay to identify small molecule agonists of the peroxisome proliferator-activated receptor gamma (PPARg) signaling pathway (AID 743094; active = well fitted activation curve with a large enough effect in the signal ratio in the repeat runs, not every such curve was filed as active; inconclusive = weak or mixed curves, or effect the other way; inactive = no such curve, though single readings can be large or run the other way; the % refers to the signal ratio)
Outline: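 Beta-lactamase FRET fluorescence was the read-out after a 1 h room-temperature substrate step, following 17 h compound treatment at 37C of HEK293H cells expressing a UAS-driven bla reporter responsive to PPARg.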

[18] = molecular target: Peroxisome proliferator-activated receptor gamma (Homo sapiens) (UniProt P37231); assay: qHTS assay to identify small molecule antagonists of the peroxisome proliferator-activated receptor gamma (PPARg) signaling pathway (AID 743191; calls by dose curve; note: nearly all actives have a fitted effect of over 30% in size; note: potency is the fitted concentration of half-maximal effect)
Outline: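 GeneBLAzer PPARg UAS-bla HEK293H cells, 5 h post-plating, exposed to compounds 17 h at 37C. LiveBLAzer B/G FRET substrate added for 1 h at room temperature; beta-lactamase reporter read by fluorescence intensity.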

[19] = qHTS assay for small molecule activators of the heat shock response signaling pathway (AID 743210; active = well fitted activation curve with a large enough effect in the signal ratio in the repeat runs, with a control signal flat, not every such curve was filed as active; inconclusive = weak or mixed curves; the % refers to the signal ratio; note: series mostly up to about 63 µM)
Outline: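 HSE-bla HeLa cells (beta-lactamase reporter under heat shock response elements), plated overnight, then exposed to compounds 5 h at 37 C; LiveBLAzer B/G FRET substrate added, 2.5 h at room temperature, fluorescence intensity read.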

Measured: Potency

Sequence of Estrogen receptor (Homo sapiens) (P03372 whole entry, looked up): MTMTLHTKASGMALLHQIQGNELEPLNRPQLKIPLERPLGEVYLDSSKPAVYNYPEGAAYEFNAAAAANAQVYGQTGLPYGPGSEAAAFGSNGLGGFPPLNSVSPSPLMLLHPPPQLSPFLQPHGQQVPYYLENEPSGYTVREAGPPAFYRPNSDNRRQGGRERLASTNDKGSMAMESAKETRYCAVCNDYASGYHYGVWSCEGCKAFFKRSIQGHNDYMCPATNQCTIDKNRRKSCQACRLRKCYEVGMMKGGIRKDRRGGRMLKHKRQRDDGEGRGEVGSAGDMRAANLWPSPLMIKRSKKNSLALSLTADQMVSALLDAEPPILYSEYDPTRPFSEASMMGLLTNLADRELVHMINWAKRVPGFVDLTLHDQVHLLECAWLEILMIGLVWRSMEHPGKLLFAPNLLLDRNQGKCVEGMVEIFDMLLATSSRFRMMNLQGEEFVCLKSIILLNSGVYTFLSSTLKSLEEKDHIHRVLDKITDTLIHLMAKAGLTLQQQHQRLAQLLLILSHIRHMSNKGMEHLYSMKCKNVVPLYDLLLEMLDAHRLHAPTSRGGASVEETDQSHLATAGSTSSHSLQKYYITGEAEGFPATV
Sequence of Peroxisome proliferator-activated receptor gamma (Homo sapiens) (P37231 whole entry, looked up): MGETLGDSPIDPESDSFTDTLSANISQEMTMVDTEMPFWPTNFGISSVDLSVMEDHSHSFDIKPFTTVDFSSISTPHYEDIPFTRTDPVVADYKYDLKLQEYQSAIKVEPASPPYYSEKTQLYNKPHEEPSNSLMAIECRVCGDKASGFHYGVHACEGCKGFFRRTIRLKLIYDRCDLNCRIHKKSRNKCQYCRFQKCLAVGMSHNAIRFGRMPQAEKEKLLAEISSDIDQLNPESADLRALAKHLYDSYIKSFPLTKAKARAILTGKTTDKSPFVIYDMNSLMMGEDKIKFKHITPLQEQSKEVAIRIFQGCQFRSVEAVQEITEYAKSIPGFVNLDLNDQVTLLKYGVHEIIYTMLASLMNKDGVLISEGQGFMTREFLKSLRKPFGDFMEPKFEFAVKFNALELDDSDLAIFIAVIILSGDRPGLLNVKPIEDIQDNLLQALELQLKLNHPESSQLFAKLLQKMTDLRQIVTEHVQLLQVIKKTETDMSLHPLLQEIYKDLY
Sequence of Aryl hydrocarbon receptor (Homo sapiens) (P35869 whole entry, looked up): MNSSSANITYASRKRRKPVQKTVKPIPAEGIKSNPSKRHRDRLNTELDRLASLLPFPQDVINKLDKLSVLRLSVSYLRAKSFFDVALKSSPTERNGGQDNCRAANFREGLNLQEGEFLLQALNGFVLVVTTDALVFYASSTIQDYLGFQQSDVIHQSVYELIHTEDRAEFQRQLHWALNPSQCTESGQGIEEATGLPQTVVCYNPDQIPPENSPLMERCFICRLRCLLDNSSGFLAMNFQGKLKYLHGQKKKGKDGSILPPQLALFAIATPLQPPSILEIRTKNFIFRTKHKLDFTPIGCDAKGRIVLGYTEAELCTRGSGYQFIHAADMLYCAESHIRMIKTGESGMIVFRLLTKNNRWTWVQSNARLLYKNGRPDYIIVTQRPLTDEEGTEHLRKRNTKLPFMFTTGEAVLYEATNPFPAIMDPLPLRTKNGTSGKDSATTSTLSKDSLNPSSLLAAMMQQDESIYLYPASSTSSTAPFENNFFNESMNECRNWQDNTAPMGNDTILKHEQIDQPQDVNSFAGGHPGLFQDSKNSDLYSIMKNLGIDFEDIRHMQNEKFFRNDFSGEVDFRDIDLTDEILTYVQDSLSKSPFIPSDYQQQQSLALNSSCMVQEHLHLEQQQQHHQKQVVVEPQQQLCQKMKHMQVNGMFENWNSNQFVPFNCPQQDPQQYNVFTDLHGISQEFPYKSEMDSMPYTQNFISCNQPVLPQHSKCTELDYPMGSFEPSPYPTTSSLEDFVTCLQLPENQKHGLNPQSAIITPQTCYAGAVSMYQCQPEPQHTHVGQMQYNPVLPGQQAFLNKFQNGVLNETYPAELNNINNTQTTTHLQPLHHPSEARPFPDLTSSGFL
Sequence of Aromatase (Homo sapiens) (P11511 whole entry, looked up): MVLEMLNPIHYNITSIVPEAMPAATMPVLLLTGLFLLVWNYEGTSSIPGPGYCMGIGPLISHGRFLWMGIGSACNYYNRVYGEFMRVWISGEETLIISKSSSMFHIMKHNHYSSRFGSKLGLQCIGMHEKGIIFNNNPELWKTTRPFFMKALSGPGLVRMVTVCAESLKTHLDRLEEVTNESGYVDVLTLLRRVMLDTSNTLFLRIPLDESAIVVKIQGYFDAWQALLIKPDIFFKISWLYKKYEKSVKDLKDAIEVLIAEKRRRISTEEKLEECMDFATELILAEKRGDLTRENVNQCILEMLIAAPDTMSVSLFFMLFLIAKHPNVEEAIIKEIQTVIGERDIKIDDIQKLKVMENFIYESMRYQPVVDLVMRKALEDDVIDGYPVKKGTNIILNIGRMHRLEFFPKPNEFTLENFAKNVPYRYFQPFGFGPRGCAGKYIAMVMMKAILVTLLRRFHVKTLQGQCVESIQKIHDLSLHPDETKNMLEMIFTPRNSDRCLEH

CCn1c2ccccc2c2cc([N+](=O)[O-])ccc21
not listed: [16] | [17] | [18] | [19]
inactive: all other assays above

c1ccc(SSc2ccccc2)cc1
not listed: [19]
inactive: all other assays above

O=C(Oc1ccccc1)Oc1ccccc1
inactive: all assays above

CC[N+](CC)(CC)CCOc1ccc(/C=C/c2ccccc2)cc1
active: [2] 29.8 µM | [4] 5.35 µM [inconclusive] | [8] 29.8 µM | Aromatase (Homo sapiens) 29.8 µM
not listed: [7] | [13]
inactive: all other assays above

O=C(/C=C/c1ccccc1)OC/C=C/c1ccccc1
active: [7] 30.6 µM
not listed: [11] | [13]
inactive: all other assays above

O=C(O)[C@H](O)[C@@H](O)[C@H](O[C@@H]1O[C@H](CO)[C@H](O)[C@H](O)[C@H]1O)[C@H](O)CO
not listed: [9]
inactive: all other assays above

COc1c(C)c2c(c(O)c1C/C=C(\C)CCC(=O)OCCN1CCOCC1)C(=O)OC2
active: [1] 1.68 µM | [2] 0.944 µM | [4] 3.38 µM [inconclusive] | [7] 13.3 µM | [18] 0.473 µM
not listed: [6] | [8] | [12] | [13] | [14] | [17]
inactive: all other assays above

CC1=Nc2ccccc2C1(C)C
not listed: [17] | [18] | [19]
inactive: all other assays above

CCCCOC(=O)CO
not listed: [11] | [18]
inactive: all other assays above

Cc1ccc(C(=O)O)cc1
not listed: [4] | [6] | [7] | [8] | [18]
inactive: all other assays above

O=C1CCCCCCCCCCCCCCCO1
not listed: [4] | [13] | [18]
inactive: all other assays above

Cc1ccc(O)c(N)c1
inactive: [3] | [5] | [6] | [9] | [14] | [15]
active: [1] 30.7 µM | [2] 43.3 µM | [16] 34.4 µM

O=C(/C=C/c1ccc(O)c(O)c1)O[C@@H](C(=O)O)[C@@H](OC(=O)/C=C/c1ccc(O)c(O)c1)C(=O)O
not listed: [4] | [6] | [7] | [8] | [13] | [16] | [18]
inactive: all other assays above

Nc1ccc(C(=O)O)c(O)c1
not listed: [4] | [6] | [7] | [8] | [18]
inactive: all other assays above

Cc1ccc(-c2ccccc2)cc1
not listed: [4] | [6] | [7] | [8] | [12]
inactive: all other assays above

CC1(C)[C@@H](O)CC[C@]2(C)[C@H]3C(=O)C=C4[C@@H]5C[C@@](C)(C(=O)O)CC[C@]5(C)CC[C@@]4(C)[C@]3(C)CC[C@@H]12
active: [1] 29.8 µM and 24.1 µM | [2] 29.8 µM and 26.6 µM and 27 µM | [15] 48.4 µM
not listed: [4] | [12] | [13] | [14] | [18] | [19]
inactive: all other assays above

COC(=O)c1ccccc1C
not listed: [4] | [12] | [18]
inactive: all other assays above

Cc1cc(C(C#N)c2ccc(Cl)cc2)c(Cl)cc1NC(=O)c1cc(I)cc(I)c1O (configuration not stated)
inactive: [3] | [6] | [9] | [10]
active: [1] 23.7 µM | [2] 26.6 µM | [5] 5.35 µM | [12] 3.76 µM | [14] 33.5 µM

CCN1C(=O)c2ccccc2C1Nc1ccc(OCCN2CCCCC2)cc1 (configuration not stated)
not listed: [4] | [9] | [18]
inactive: all other assays above

CC[N+](CC)(CC)CCOC(=O)C(C1CCCC1)C1CCCC1
not listed: [4] | [13] | [18]
inactive: all other assays above

CC(C)(c1cc(Br)c(OCC(Br)CBr)c(Br)c1)c1cc(Br)c(OCC(Br)CBr)c(Br)c1 (configuration not stated)
not listed: [4] | [18]
inactive: all other assays above

CCCCC(CC)COC(=O)CCCCC(=O)OCc1ccccc1 (configuration not stated)
not listed: [4] | [11] | [18]
inactive: all other assays above

O=C1C(c2[nH]c3ccc(S(=O)(=O)O)cc3c2O)=Nc2ccc(S(=O)(=O)O)cc21
not listed: [4] | [6] | [7] | [8] | [13]
inactive: all other assays above

CCN(CC)C(=O)c1cc(S(=O)(=O)Cc2ccccc2)c(N2CCC(c3ccccc3)CC2)cc1N(CC)CCN(C)C
inactive: [3] | [4] | [6] | [7] | [8] | [16] | [19]
active: [1] 3.35 µM and 4.28 µM | [2] 4.22 µM and 4.8 µM | [11] 23.7 µM | [14] 21.4 µM

CC(=O)c1ccc(C(C)=O)cc1
not listed: [4] | [6] | [7] | [8] | [11] | [12] | [18]
inactive: all other assays above

CCCCCCCCCCC[C@@H](C[C@@H]1OC(=O)[C@H]1CCCCCC)OC(=O)[C@H](CC(C)C)NC=O
not listed: [4] | [9] | [12] | [13] | [18] | [19]
inactive: all other assays above

CCCCCc1ccc(Cl)cc1
not listed: [4]
inactive: all other assays above

S=c1nccc[nH]1
active: [7] 30.7 µM
not listed: [4] | [6] | [13] | [18]
inactive: all other assays above

CCc1ccc(Br)cc1
not listed: [4] | [7]
inactive: all other assays above

OC/C=C/CO
active: [13] 21.6 µM
not listed: [4] | [6] | [7]
inactive: all other assays above

C=CC(C)(CCC=C(C)C)OC=O (configuration not stated)
not listed: [4] | [12] | [13]
inactive: all other assays above
